# In PubChem BioAssay AID1117353 (Cheminformatics & Chemogenomics Research Group (CCRG), …, 2015):
# Calls of active or inactive are those of the source. Cut-off read from the data, not from the text of the source: active = inhibition above about 50%; inactive = the rest.
# Target: Vascular endothelial growth factor receptor 2 (Homo sapiens) (UniProt P35968)
# Assay: VEGFR2 inhibitors, primary assay, biochemical, Homo sapiens, LANCE Ultra TR-FRET, NPC library (AID 1117353)
# Details: LANCE Ultra TR-FRET kinase assay; at 20 µM (top of the series)
# Chain of Vascular endothelial growth factor receptor 2 (Homo sapiens) (P35968 whole entry, looked up): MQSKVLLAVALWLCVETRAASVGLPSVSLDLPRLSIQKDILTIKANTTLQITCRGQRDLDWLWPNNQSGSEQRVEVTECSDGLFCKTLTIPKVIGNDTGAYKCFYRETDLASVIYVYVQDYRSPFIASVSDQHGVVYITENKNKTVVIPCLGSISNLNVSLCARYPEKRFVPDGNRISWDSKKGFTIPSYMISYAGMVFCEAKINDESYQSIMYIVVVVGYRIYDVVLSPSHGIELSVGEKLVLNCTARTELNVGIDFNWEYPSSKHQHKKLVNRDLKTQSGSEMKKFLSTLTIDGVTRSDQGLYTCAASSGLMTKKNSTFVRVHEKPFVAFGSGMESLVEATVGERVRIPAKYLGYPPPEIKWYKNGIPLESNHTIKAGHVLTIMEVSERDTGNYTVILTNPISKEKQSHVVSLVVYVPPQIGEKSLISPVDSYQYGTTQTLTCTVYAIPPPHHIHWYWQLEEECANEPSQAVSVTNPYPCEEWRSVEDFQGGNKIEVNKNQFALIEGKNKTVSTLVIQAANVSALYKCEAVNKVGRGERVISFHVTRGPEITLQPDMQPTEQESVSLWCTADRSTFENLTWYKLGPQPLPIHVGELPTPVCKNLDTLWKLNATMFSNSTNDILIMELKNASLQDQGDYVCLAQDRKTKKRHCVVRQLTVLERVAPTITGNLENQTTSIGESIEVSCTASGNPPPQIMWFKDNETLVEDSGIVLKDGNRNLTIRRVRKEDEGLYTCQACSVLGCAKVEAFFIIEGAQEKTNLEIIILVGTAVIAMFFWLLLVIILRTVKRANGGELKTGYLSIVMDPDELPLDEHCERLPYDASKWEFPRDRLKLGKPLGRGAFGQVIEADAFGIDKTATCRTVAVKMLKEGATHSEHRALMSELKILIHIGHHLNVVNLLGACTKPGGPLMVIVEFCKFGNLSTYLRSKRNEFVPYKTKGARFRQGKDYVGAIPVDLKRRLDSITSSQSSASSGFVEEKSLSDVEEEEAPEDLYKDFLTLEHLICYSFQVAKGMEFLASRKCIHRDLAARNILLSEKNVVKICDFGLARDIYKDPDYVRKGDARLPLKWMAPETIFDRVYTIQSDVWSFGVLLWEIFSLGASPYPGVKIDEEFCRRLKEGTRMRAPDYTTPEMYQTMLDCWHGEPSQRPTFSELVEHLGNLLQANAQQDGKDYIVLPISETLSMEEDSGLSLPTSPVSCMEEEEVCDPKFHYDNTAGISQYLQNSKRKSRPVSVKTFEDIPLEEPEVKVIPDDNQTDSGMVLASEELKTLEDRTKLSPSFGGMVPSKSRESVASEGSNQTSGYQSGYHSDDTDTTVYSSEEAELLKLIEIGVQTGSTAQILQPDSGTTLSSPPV
row,SMILES,inhibition
1,CC(C)(C)C(=O)OCOP(=O)(COCCn1cnc2c(N)ncnc21)OCOC(=O)C(C)(C)C,-10.9% (inactive)
2,COC(=O)Nc1nc2ccc(S(=O)c3ccccc3)cc2[nH]1 (centres undefined),8.1% (inactive)
3,O=C(CCCCCCC(=O)Nc1ccccc1)NO,-32.6% (inactive)
4,Cc1ccc2nc(N)[nH]c(=O)c2c1Sc1ccncc1,-56.2% (inactive)
5,CSc1ccc2c(c1)C(N1CCN(C)CC1)Cc1ccccc1S2 (centres undefined),-11.8% (inactive)
6,O=c1[nH]c(=O)n([C@H]2C[C@H](O)[C@@H](CO)O2)cc1F,-21.7% (inactive)
7,COc1cccc2c1C(=O)c1c(O)c3c(c(O)c1C2=O)C[C@@](O)(C(C)=O)C[C@@H]3O[C@H]1C[C@H](N)[C@H](O)[C@H](C)O1,14% (inactive)
8,Cc1cc(=O)c2c(O)c3c(O)cc(=O)c4c3c3c(cc(O)c1c23)C(C)(C)C=4O,22.3% (inactive)
9,CC[C@]1(O)C[C@@H]2CN(CCc3c([nH]c4ccccc34)[C@@](C(=O)OC)(c3cc4c(cc3OC)N(C)[C@H]3[C@@](O)(C(=O)OC)[C@H](OC(C)=O)[C@]5(CC)C=CCN6CC[C@]43[C@@H]65)C2)C1,-21.1% (inactive)
10,C[C@@]12C(=O)OC(=O)[C@]1(C)C1CCC2O1,-15.1% (inactive)
11,O=[N+]([O-])c1ccc(O)c2ncccc12,11.1% (inactive)
12,Cc1cc(O)c2ccccc2c1O,50% (active)
13,Oc1c(Cl)cc(Cl)c2cccnc12,-23.4% (inactive)
14,CCCCCCCCCCCCCCCC[n+]1ccccc1,-114% (inactive)
